Screens deposited in PubChem by Johns Hopkins Ion Channel Center.
An excerpt weighted towards active compounds, which were near 3.5% of everything screened.
Kir21 inh – inhibitors of mouse Kir2.1 inward-rectifier potassium channel | 310,000 tested, 0.85% active | B-score at 10 µM | AID 1672 | P35561 | HEK293-Kir2.1, FluxOR thallium flux fluorescence; stronger effect = lower value;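 active = fluorescence ratio B-score at or below minus 3 SD of library scores, with starting-brightness B-score within 2 SD, cut at about -4.2 in these data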;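 also: channel flux triggered by added potassium and thallium sulfate stimulus; B-score of peak minus minimum fluorescence over baseline after thallium stimulus; more negative B-score means stronger Kir2.1 block with less thallium influx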
ANO1 activ – activators or potentiators of mouse TMEM16A chloride channel | B-score at 10 µM | Q8BHY3 | 340,000 tested, 0.3% active | HEK293 TMEM16A/YFP-H148Q/I152L, iodide quench fluorescence; stronger effect = lower value | AID 623877;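 active = fluorescence-ratio B-score plate-corrected deviation score at least 3 library SD below zero, with starting fluorescence score within 5 deviations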;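 also: channel opened by trigger with iodide after compound preincubation; score built on the fluorescence ratio of max minus min over baseline; more negative score means more quench and so TMEM16A activation or potentiation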
KCNK3 block – human KCNK3 channel inhibition, primary screen; CHO-KCNK3 thallium flux, FluxOR fluorescence; stronger effect = lower value; AID 602410; O14649; 340,000 tested, 0.84% active; B-score at 10 µM;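 active = B-score under library mean minus 4 SD, starting fluorescence ratio at most library mean plus 5 SD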;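 also: more negative B-score means stronger inhibition of thallium flux through KCNK3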
KCNK9 inh – human KCNK9 channel inhibition; HEK293 KCNK9, FluxOR thallium flux fluorescence; stronger effect = lower value; Q9NPC2; B-score at 10 µM; AID 488922; 310,000 tested, 1.2% active;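 active = ratio B-score over 3 SD below the library mean, with starting fluorescence within 5 SD of its mean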;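 also: negative B-score means less thallium flux so channel inhibition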
Target sequence (Q9NPC2 whole entry, looked up): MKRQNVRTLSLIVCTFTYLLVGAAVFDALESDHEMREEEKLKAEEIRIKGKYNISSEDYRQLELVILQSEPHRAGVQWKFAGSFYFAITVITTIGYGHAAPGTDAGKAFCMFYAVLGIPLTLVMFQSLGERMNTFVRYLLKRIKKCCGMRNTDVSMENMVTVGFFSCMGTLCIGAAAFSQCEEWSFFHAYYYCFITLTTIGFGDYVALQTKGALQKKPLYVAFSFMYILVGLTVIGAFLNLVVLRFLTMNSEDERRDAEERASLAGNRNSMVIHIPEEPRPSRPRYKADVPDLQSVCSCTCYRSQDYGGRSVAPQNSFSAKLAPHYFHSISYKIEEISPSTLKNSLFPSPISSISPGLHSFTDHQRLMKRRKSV
ANO1 block – inhibitors of mouse TMEM16A calcium-activated chloride channel | Q8BHY3 | HEK293 TMEM16A/YFP iodide influx fluorescence, ionomycin | normalized B-score (activity score, 25-100; higher = stronger inhibition) at 10 µM | 310,000 tested, 1.2% active | AID 588511;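 active = ratio plate-corrected score three or more library SD toward inhibition, starting fluorescence score within five deviations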;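 also: score derived from kinetic fluorescence span divided by baseline fluorescence per well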
Of the large screens only hits and unclear results are named; the others gave an inactive call.

CCCCNCCOCCOc1ccc(Cl)cc1Br	Kir21 inh -6.1
Cc1ccccc1OCCNC(=O)CSc1ccc(C(F)(F)F)cc1[N+](=O)[O-]	none
CC(O)CNc1nc2c(c(=O)n(C)c(=O)n2C)n1C/C=C/c1ccccc1 (configuration not stated)	none
CC(C)OC(=O)c1ccc(Cn2nnc3ccccc3c2=O)cc1	ANO1 block 100
Cc1cc(=O)n2nc(N3CCCC(C(=O)N4CCOCC4)C3)sc2n1 (configuration not stated)	ANO1 activ -5.5 (no result: Kir21 inh, KCNK9 inh)
Cc1cccc(C)c1OCC(=O)NCC1COc2ccccc2O1 (configuration not stated)	none (no result: Kir21 inh, KCNK9 inh, ANO1 block)
Cc1ccc(C(C)C)c(OCC(=O)Nc2ccccc2N2CCN(C)CC2)c1	Kir21 inh -5.1
C/C=C/c1ccc(OCCN2CCc3ccccc3C2)c(OC)c1	Kir21 inh -11.2
O=C1C(Cl)=C(Nc2ccccc2)C(=O)c2ccccc21	none
Cc1ccc(OCC(=O)Nc2ccccc2N2CCOCC2)c(C)c1	Kir21 inh -8.9
O=C(COC(=O)/C=C/c1ccc(Cl)cc1Cl)NCC1CCCO1 (configuration not stated)	none (no result: Kir21 inh, KCNK9 inh, ANO1 block)
COc1ccc(NC(=S)N/N=C/c2cccn2Cc2ccccc2F)cc1	none
CN(C)S(=O)(=O)Oc1ccsc1C(=O)Nc1ccccc1Cl	none
Cc1ccc(-n2nc3c(=O)n(CCCC(=O)N4CCC(C(N)=O)CC4)nc(C)c3c2C)cc1	none
CCc1cc2c3c(c1)/C(=C1/SC(N)=NC1=O)C(=O)N3C(C)(C)C=C2C	ANO1 block 100
CCn1cnc2sc(-c3ccccc3)cc2c1=O	none
Cc1cc(C)cc(OCC(=O)N2CCN(c3ncccn3)CC2)c1	none (no result: Kir21 inh, KCNK9 inh, ANO1 block)
COc1ccccc1C1/C(=C(\O)c2ccc3c(c2)OCCO3)C(=O)C(=O)N1CCCn1ccnc1 (configuration not stated)	none
O=C1Nc2ccc(Cl)cc2C12OCCCO2	none
C=CCN=C(NC#N)SCC(=O)c1cccc(OC)c1	ANO1 block 25
CCC(C(=O)OCC(=O)NC(=O)c1ccccc1OC)c1ccccc1 (configuration not stated)	Kir21 inh -8.1
COc1cc(C(=O)NC(=S)NNC(=O)[C@H]2C[C@@H]2c2ccccc2)cc(OC)c1OC	ANO1 block 25
O=C(Nc1ccc(S(=O)(=O)NC2=NCCCCC2)cc1)C1COc2ccccc2O1 (configuration not stated)	none
O=C1ON=C(c2ccccc2)/C1=C\c1ccco1	none
COc1cccc(-c2coc3c(C)c4oc(=O)c(CCC(=O)O)c(C)c4cc23)c1	ANO1 block 100
O=C(COc1ccccc1Cl)NC(=S)Nc1ccccc1N1CCCC1	KCNK9 inh -13
Cc1ccc(CN2CCC(CNC(=O)c3ccc(NC(=O)C4=CSCCO4)cc3)CC2)cc1	ANO1 activ -27
COc1cc(CC(=O)NCCCc2ccccc2)cc(OC)c1OC	none
O=C(NC1CCCC1)c1ccccc1OCc1ccccc1	none
Cc1cc(Cl)ccc1OCC(=O)Nc1ccccc1C(=O)N1CCOCC1	Kir21 inh -4.5
CCn1c(=NC(=O)CS(=O)(=O)c2ccc(C)cc2)sc2cccc(OC)c21	ANO1 block 100
CN(C)CCCN1c2ccccc2Sc2ccc(Cl)cc21	Kir21 inh -7.91
C=CCc1ccc(OCCN2CCc3ccccc3C2)c(OC)c1	Kir21 inh -10.2
C=CC[n+]1c(-c2ccc(OC)cc2)csc1NNC(=O)Nc1ccccc1	ANO1 block 100
CCOC(=O)CNC(=O)C1CCN(S(=O)(=O)c2ccc(-c3nn[nH]n3)cc2)CC1	none
Cc1ccc(C(C)C)c(OCC(=O)NCC(c2cccs2)N2CCOCC2)c1 (configuration not stated)	Kir21 inh -6.2, ANO1 block 100
COc1cc(CNC2CCCCCCC2)cc(Br)c1OCC#N	Kir21 inh -4.8
CN(C)Cc1cc(C(C)(C)c2ccccc2)ccc1O	none (no result: Kir21 inh, KCNK9 inh, ANO1 block)
O=C(Cc1ccc(Br)cc1)NC1CCSC1=O (configuration not stated)	none
